In the library only some 3.2% were active in any assay of this set; here they are far more common.
TMEM16A act: TMEM16A chloride channel activators or potentiators, primary screen, cell-based, HTS. Anoctamin-1 (Mus musculus), Q8BHY3. HEK293 TMEM16A/YFP-H148Q/I152L, iodide quench fluorescence; hits give low values. B-score at 10 µM. 340,000 tested, 0.3% active;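 active = fluorescence-ratio B-score plate-corrected deviation score at least 3 library SD below zero, with starting fluorescence score within 5 deviations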;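 note: channel opened by trigger with iodide after compound preincubation; score built on the fluorescence ratio of max minus min over baseline; more negative score means more quench and so TMEM16A activation or potentiation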
Rce1 inhib: yeast Rce1p protease inhibitors, primary screen, biochemical, fluorescence, cell-free homogeneous; yeast membranes, quenched prenylated peptide cleavage fluorescence; calls only; 290,000 tested, 0.27% active; AID 2563, 2010;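 active = fall in fluorescence gain of 50% or more versus controls, with final raw signal at or below 3038400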;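 note: plate controls were neutral control wells for no effect and wells lacking membranes for full effect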
CHT allo act: CHT positive allosteric modulators, primary screen, cell-based, membrane potential dye, choline EC20 | High affinity choline transporter 1 (Homo sapiens), Q9GZV3 | CHT-expressing cells; hits give high values; LV-AA mutant CHT in HEK293 cells | B-score at 10 µM | 310,000 tested, 0.49% active;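 active = initial fluorescence not abnormally high and integrated response B-score, plate-corrected, over 3 SD above library mean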
TMEM16A inh: TMEM16A chloride channel inhibitors, primary screen, cell-based, HTS; Anoctamin-1 (Mus musculus), Q8BHY3; 310,000 tested, 1.2% active; normalized B-score (activity score, 25-100; higher = stronger inhibition) at 10 µM; HEK293 TMEM16A/YFP iodide influx fluorescence, ionomycin;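 active = ratio plate-corrected score three or more library SD toward inhibition, starting fluorescence score within five deviations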;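 note: score derived from kinetic fluorescence span divided by baseline fluorescence per well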
Kir21 block: inhibitors of mouse Kir2.1 inward-rectifier potassium channel; Inward rectifier potassium channel 2 (Mus musculus), P35561; HEK293-Kir2.1, FluxOR thallium flux fluorescence; hits give low values; B-score at 10 µM; 310,000 tested, 0.85% active; AID 1672, 2009;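 active = fluorescence ratio B-score at or below minus 3 SD of library scores, with starting-brightness B-score within 2 SD, cut at about -4.2 in these data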;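 note: channel flux triggered by added potassium and thallium sulfate stimulus; B-score of peak minus minimum fluorescence over baseline after thallium stimulus; more negative B-score means stronger Kir2.1 block with less thallium influx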
CHT inh: inhibitors of human choline transporter CHT | High affinity choline transporter 1 (Homo sapiens), Q9GZV3 | CHT-expressing cells, membrane potential dye, choline response; hits give low values | B-score at 10 µM | 310,000 tested, 0.86% active | AID 488975, 2010;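 active = B-score over 3 SD under the library average, and starting fluorescence ratio not unusually high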;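 note: choline stimulus applied at its EC90 after an EC20 pre-addition; B-score computed on integrated fluorescence ratio after choline addition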
Starred values were filed as active, the others as inactive; i = inactive; nt = no result shown; + = active, no number.

SMILES	TMEM16A act	Rce1 inhib	CHT allo act	TMEM16A inh	Kir21 block	CHT inh
O=c1cc(-c2ccccc2)[nH]n2cnnc12	i	i	i	i	0.03	i
Cc1ccc(NC(=O)C=NOCC(=O)Nc2cc(C)cc(C)c2)cc1	i	nt	nt	nt	nt	nt
COc1ccccc1Oc1ccc2c(c1)C(=O)N(c1ccc(C)cc1)C2=O	-6.1*	i	i	i	0.96	i
CN(CC(=O)Nc1c(Cl)cccc1Cl)C(=O)Cc1cccs1	i	nt	nt	nt	nt	nt
COc1cccc(OC)c1NC(=O)Cc1nn(C)c(=O)c2ccccc12	i	i	i	i	-1.4	i
Cc1cc(C)c(OCCCCN2CCC(C)CC2)c(Br)c1	i	i	i	i	-5.5*	i
COc1cc(Cl)c(CN2CCCC(CO)(Cc3ccccc3)C2)cc1OC (stereo not drawn)	i	i	i	i	-2.5	i
Cc1nc(N)nc(C)c1Cc1ccccc1	i	i	i	i	-1.4	i
O=C(c1ccc(Cl)cc1)C1CCN(Cc2ccccc2)CC1	i	i	i	i	-9.5*	i
O=C(CN1C(=O)c2ccccc2C1=O)NC1CCC(O)CC1 (stereo not drawn)	i	nt	nt	nt	nt	nt
COc1ccc(NC(=O)CN(C)C(=O)c2oc3ccccc3c2C)cc1	i	nt	i	i	-0.56	i
COc1ccc(OC)c(NC(=O)c2cc3oc4ccccc4c3cc2O)c1	i	+	i	i	-1.1	i
O=C(O)c1cccc(N/N=C/c2cc(Br)cc(Br)c2O)c1	i	i	i	i	2.1	i
CN(C)S(=O)(=O)n1cc(/C=C(\NC(=O)c2ccccc2Cl)C(=O)N2CCOCC2)c2ccccc21	i	i	i	i	-0.05	i
NC(=O)c1cc(S(=O)(=O)N2CCOCC2)cs1	i	i	i	i	0.03	i
COc1ccc(CN2Cc3cccc4c3[C@@H](CC2=O)[C@H](O)[C@H](O)C4)cc1	-9.2*	nt	nt	nt	nt	nt
CCOc1cc(/C=C2\C(=O)N(c3cccc(C(F)(F)F)c3)C(=O)c3ccccc32)ccc1O	i	i	i	i	0.41	i
COc1ccc(CNC(=O)[C@H](C)N2C(=O)N3CCc4c([nH]c5ccccc45)[C@@]3(C)C2=O)cc1OC	-13*	i	i	i	-0.61	i
C#CCNC(=O)C1=C[C@H](C2CCCCC2)C[C@H](OCc2ccc(CO)cc2)O1	i	i	i	i	-2.5	i
Cc1c(N(C)C(=O)c2ccccc2F)c(=O)n(-c2ccccc2)n1C	-6.5*	i	i	i	-0.75	i
O=c1c(/C=N/OCc2ccc(Cl)cc2Cl)c[nH]n1-c1cccc(Cl)n1	i	i	i	25*	0.23	i
COc1ccc2oc(-c3ccccc3)c(C(=O)N3CCOCC3)c2c1	i	+	i	i	-1.4	i
COc1cc2ccccc2cc1C(=O)N(CCN(C)C)c1nc2ccc(C)cc2s1	i	+	i	i	1.4	i
CC(C#Cc1ccc2c(c1)COc1c3ccccc3nn1-2)OC(C)(C)C (stereo not drawn)	i	i	i	i	-0.49	i
OC(CNCC1(N2CCCCC2)CCCCC1)COc1ccc(Cl)cc1Cl (stereo not drawn)	i	i	i	i	-9.3*	i
SMILES	TMEM16A act	Rce1 inhib	CHT allo act	TMEM16A inh	Kir21 block	CHT inh
CCCCN(CCCC)S(=O)(=O)c1ccc(NC(=O)c2cccs2)cc1	i	i	i	100*	0.2	i
CCS(=O)(=O)N1CCC(C(=O)NCc2ccc(OC)cc2)CC1	i	i	i	i	-0.48	i
O=C(Oc1ccc2c(=O)c(Oc3ccc4ccccc4c3)coc2c1)c1ccco1	-5.9*	i	i	i	-0.1	i
CCOC(=O)C(=O)Nc1ccccc1C(=O)OC	i	i	i	i	-0.92	i
O=C1C(NS(=O)(=O)c2cccs2)=C(N2CCN(Cc3ccccc3)CC2)C(=O)c2ccccc21	i	i	i	i	-1.1	-5.5*
CSc1ccccc1NC(=O)CN(C)C(C)C(=O)NCc1ccc2c(c1)OCO2 (stereo not drawn)	i	nt	nt	nt	nt	nt
Cc1ccc(Nc2nc(N)c3ccccc3n2)cc1Cl	i	i	i	i	-13*	i
COc1ccccc1CNC(=O)/C=C/c1ccc(S(=O)(=O)N2CCOCC2)cc1	i	i	i	i	0.98	i
NS(=O)(=O)c1cccc(NS(=O)(=O)c2cccc(C(F)(F)F)c2)c1	i	i	i	i	0.19	i
Cc1cccc(OCC(O)CN2CCc3ccccc3C2)c1 (stereo not drawn)	i	i	i	i	-8.8*	i
Clc1ccc(CN2CCC(c3nc4ccc(Cl)cc4[nH]3)CC2)cc1	i	i	i	i	-8*	i
COc1ccc(C(=O)CCC(=O)N2CCN(c3cc(C)ccc3C)CC2)cc1	-5.8*	i	i	i	-1.5	i
CC[n+]1c(C)sc2sc3ccccc3c21	nt	i	13*	i	-0.02	i
COc1cc(CNC2CCCC2)cc(Cl)c1OCc1ccccc1F	i	i	i	i	-4.7*	i
Cc1ccc(NS(=O)(=O)c2ccc3[nH]c(=O)[nH]c3c2)c(C)c1	i	i	i	i	0.22	i
COc1ccc(S(=O)(=O)NCc2ccc(C(=O)N3CCc4ccccc4C3)cc2)cc1	i	i	i	i	-0.61	i

High-throughput results (PubChem BioAssay)
